In the library only some 3.9% were active in any assay of this set; here they are far more common.
BoNT-A LC inh2: BoNT A light chain protease inhibition | inhibition, % at 10 µM | AID 588499 | actives 0.17% (n = 360,000) | multiplex microsphere protease substrate cleavage, flow cytometry; note: plate controls were buffer without enzyme for full effect and enzyme alone for no effect
CCHF vOTU inh-1: blocks the CCHF virus ovarian tumor domain protease. CCHFV vOTU protease, Pep-AMC fluorescence. inhibition, % at 11.5 µM. actives 0.55% (n = 370,000); in the data active = inhibition above about 30%; note: 0% = vehicle wells with enzyme and 100% = no enzyme wells
BoNT F protease: blocks Botulinum neurotoxin F light chain protease | Multiplex microsphere protease cleavage assay, flow cytometry | inhibition, % at 10 µM | actives 0.22% (n = 360,000); in the data active = inhibition above about 35%, passing the limit was not always enough; inconclusive = no clear call, values can overlap the other calls; note: plate controls were buffer without enzyme for full effect and enzyme alone for no effect
Bead autofluor: compound fluorescence in toxin protease inhibitor counterscreen; compound autofluorescence counterscreen, microsphere flow cytometry; stronger effect = higher value; fluorescence intensity (test concentration not listed); actives 3.1% (n = 360,000); in the data active = fluorescence intensity above about 16000; inconclusive = no clear call, values can overlap the other calls
Anthrax LF inh2: anthrax lethal factor protease inhibition; P15917; multiplex microsphere protease cleavage assay, LF; actives 0.12% (n = 360,000); inhibition, % at 10 µM; note: plate controls were buffer without enzyme for full effect and enzyme alone for no effect
SARS 3CLpro inh: SARS-CoV 3CLpro protease inhibition; actives 0.14% (n = 290,000); recombinant SARS-CoV 3CLpro, quenched FRET peptide cleavage; inhibition, % at 6 µM; in the data active = inhibition above about 12%
CCHF vOTU inh-2: confirmation of CCHF virus vOTU protease inhibitors; shares compounds with CCHF vOTU inh-1; inhibition, % at 11.5 µM; Recombinant CCHFV vOTU, Pep-AMC fluorescence; actives 17% (n = 1,900); in the data active = inhibition above about 30%
The depositor's hits bear a star; u = inconclusive; x = not tested or not shown. Cut-off read from the data, not from the text of the source, unless noted: active = inhibition above about 30%; inconclusive = no clear call, values can overlap the other calls; inactive = below that.

SMILES	BoNT-A LC inh2	CCHF vOTU inh-1	BoNT F protease	Bead autofluor	Anthrax LF inh2	SARS 3CLpro inh	CCHF vOTU inh-2
COc1ccc(C(=O)Nc2ccc(O)c3ccccc23)cc1	0.1	30.6*	-8.3	6577	-5.0	x	-8.6
CC(C)(C)n1nc(C2CC2)c(Br)c1NC(=O)c1ccc(Cl)cc1	x	-3.4	x	x	x	x	x
COC1C(OC(=O)/C=C/C=C/C=C/C=C/C(=O)O)CCC2(CO2)C1C1(C)OC1CC=C(C)C (centres undefined) (tested in a mixture with another compound)	-0.2	30.3*	-7.1	3629	-5.1	x	3.3
CCOC(=O)[C@@]12CCCC=C1N(CCc1ccc(Cl)cc1)C(=O)[C@H]2CC(=O)NCc1cccc(C(F)(F)F)c1	x	13.7	x	x	x	x	x
CNC(=O)c1csc(-c2ccc(Cl)cc2)n1	0.9	9.7	8.2	3414	0.6	3.4	x
O=C(O)c1cccc(NN=C2c3ccccc3-c3ccccc32)c1	-0.7	28.7	-4.9	3858	-4.7	11.0	x
CCOC(=O)C1(Cc2ccccc2)CCN(Cc2ccc(C)cc2)CC1	x	4.4	x	x	x	x	x
Cc1nn(-c2ccccc2)c2c1C1(C(=O)N(C)c3ccccc31)C(C#N)=C(N)O2 (centres undefined)	0.5	-3.2	-0.8	9741	-5.9	-7.5	x
CCOC(=O)C1=C(C(=O)OCC)C2N(Cc3ccc(C#N)cc3)c3ccccc3[C@@]23C[C@@H](C(=O)OC)N(S(=O)(=O)c2ccc(OC)cc2)C3=N1 (some centres undefined)	x	6.4	x	x	x	x	x
O=C(NCc1ccco1)c1cccc(S(=O)(=O)N2CCCC2)c1	0.5	-5.2	5.8	3677	7.4	4.8	x
CCOc1cc(/C=N/Nc2nnc(C)n2N)ccc1O	0.7	116.7*	9.3	3111	-4.3	-4.0	5.2
CC(NC1=CC(=O)c2cccnc2C1=O)C(O)c1ccccc1 (centres undefined)	1.0	101.2*	1.6	3807	-9.5	x	94.0*
COC(=O)[C@]12C[C@H](CC(=O)NCC3CCCCC3)C(=O)N(Cc3ccco3)C1=C[C@H](C1CCCC1)O[C@@H]2C	x	15.8	x	x	x	x	x
COc1ccc2c(c1)CCc1c(C(=O)N3CCCc4ccccc43)noc1-2	0.4	3.4	-6.1	8028	0.6	2.2	x
COc1cccc(OC)c1NC(=O)Cn1nc(-c2ccc3c(c2)OCCO3)ccc1=O	-0.8	-2.9	-1.9	5433	-6.4	2.0	x
O=C(c1cc(-c2ccccc2)on1)N1CCC(Oc2cccnc2)CC1	x	-6.9	x	x	x	x	x
COc1cc2ccccc2cc1C(=O)Nc1ccc(C)cc1	-3.5	6.3	-28.7	4265	-8.2	-1.8	x
COC(=O)[C@]12C[C@H](CC(=O)NCc3ccccc3)C(=O)N(CCc3ccc(OC)c(OC)c3)C1=C[C@H](C1CCCC1)O[C@@H]2C	x	7.7	x	x	x	x	x
COc1cccc2c1C(=O)c1c(O)c3c(c(O)c1C2=O)C[C@@](O)(C(=O)CO)C[C@@H]3O[C@H]1C[C@H](N)[C@H](O)[C@H](C)O1	1.6	40.8*	-48.9	5053	-25.4	-9.8	30.5*
Cc1ccc(S(=O)(=O)N2CCC(c3nc4ccccc4o3)CC2)s1	x	9.0	x	x	x	x	x
CN(C)c1ccc(C=c2c3ccccc3n3c2cc(-c2ccc(Cl)cc2)[n+]3C)cc1	6.9	46.6*	-113.0	2293	-69.7	x	10.0
CCCN1CCS(=O)(=O)N(Cc2cn(Cc3ccccc3)nn2)C(C(=O)OC)C1 (centres undefined)	x	5.6	x	x	x	x	x
CCOc1cc(/C=C2\C(=O)N(CCC#N)N=C2C)ccc1OCC(N)=O	1.9	43.7*	9.4	4440	2.4	0.8	-24.4
COC(=O)c1ccc(Cn2ccc3ccc(-c4ccc5ccn(C(=O)c6ccccc6)c5c4)cc32)cc1	x	-12.8	x	x	x	x	x
O=C(CCN1C(=O)/C(=C\c2ccco2)SC1=S)Nc1ccc(C(=O)O)c(O)c1	-0.6	33.6*	-0.1	4213	-0.8	7.0	6.2
SMILES	BoNT-A LC inh2	CCHF vOTU inh-1	BoNT F protease	Bead autofluor	Anthrax LF inh2	SARS 3CLpro inh	CCHF vOTU inh-2
COP(=O)(O)C(C)NC(=O)OCc1ccccc1 (centres undefined)	x	1.5	x	x	x	x	x
COc1cccc(-c2cc(C(=O)Nc3cccnc3Cl)no2)c1	-0.3	12.5	-0.9	5786	0.2	3.2	x
CC1(OC(=O)C2CCCC2)C(=O)C=C2C=C(c3ccsc3)N(C(CO)CO)C=C2C1=O (centres undefined)	-0.2	31.5*	-12.6	2879	-2.9	x	-1.6
COC(=O)c1cn(-c2ccc3c(c2)[C@]2(CC(=O)N(C)C2c2ccccc2)C(=O)N3CC(C)C)nn1 (some centres undefined)	x	-4.3	x	x	x	x	x
COC(=O)[C@@]12CCCCC3=C1N(CCC3)C(=O)[C@H]2CC(=O)NCC1CCCCC1	x	-1.4	x	x	x	x	x
O=C(NCc1ccc(F)cc1)C1CCCN(C(=O)Nc2ccc(F)cc2)C1 (centres undefined)	0.4	8.0	-3.1	2942	1.4	-1.5	x
O=C(C1CCCN1S(=O)(=O)c1cccs1)N1CCc2ccccc2C1 (centres undefined)	x	7.6	x	x	x	x	x
Cc1ccc(S(=O)(=O)N2[C@@H](c3ccc(C(C)(C)C)cc3)C(C(=O)O)=CC[C@H]2c2ccc(Cl)cc2)cc1	-0.1	41.8*	1.5	3767	-0.8	x	13.0
O=C(c1ccccc1)N1CCN(CCc2ccccc2)CC1	0.1	4.9	-10.9	3007	-4.1	-1.4	x
CCCc1nc2c([nH]1)c(=O)n(C)c(=O)n2C	-3.0	32.3*	u	4112	2.4	-3.5	-29.1
Cn1c(=O)c2cc3ccc(Cl)cc3nc2n(C)c1=O	0.9	-11.1	0.4	5893	-6.5	-2.1	x
COc1cc(Nc2ccccc2Cl)c([N+](=O)[O-])nc1[N+](=O)[O-]	-0.3	31.2*	-3.9	7121	-7.7	0.6	-6.6
Cc1ccc(-n2c(C)cc(/C=C3\NC(=O)NC3=O)c2C)c(C)c1	-1.4	32.8*	-0.5	7968	-4.8	3.5	-2.2
Nc1ccn([C@@H]2O[C@H](C(=O)N[C@H](Cc3ccccc3)C(=O)N3CCSC3)[C@@H](O)[C@H]2O)c(=O)n1	x	0.9	x	x	x	x	x
CC(C)(C)S(=O)(=O)c1cnc2c(-c3ccc(Cl)cc3)cnn2c1N	0.2	-7.9	-7.4	5860	1.1	4.6	x
COC(=O)C1CN(Cc2cn(Cc3ccc(OC)cc3)nn2)CCS(=O)(=O)N1Cc1ccc(F)cc1 (centres undefined)	x	-1.2	x	x	x	x	x
O=C(NC(Cc1ccccc1)C(=O)O)c1ccc(S(=O)(=O)N2CCCC2)cc1 (centres undefined)	1.6	-6.1	8.5	10284	0.1	-4.3	x
Nc1ccc(N2CCCCC2)c2nonc12	33.2*	110.6*	-21.9	3405	8.8	6.2	34.0*
CCOc1ccc(NC(=NCc2ccc3c(c2)OCO3)SC2CC(=O)N(c3ccc(C(=O)O)cc3)C2=O)cc1 (centres undefined)	0.5	30.0*	-5.1	2594	2.3	8.5	7.0
CCc1ccc(NC(=O)N(CCN2CCOCC2)Cc2ccc3c(c2)CCCN3CC)cc1	-0.4	0.7	-24.5	8466	-8.2	2.6	x
Oc1ccc(Cl)cc1CNc1cccc2cccnc12	2.5	101.7*	u	3461	-26.1	2.6	-3.6
CCOC(=O)COc1ccc(S(=O)(=O)N2CCN(c3ccc(OC)cc3)CC2)cc1	-1.6	30.3*	-7.6	6058	-2.9	2.9	-3.9

Assay outcomes deposited in PubChem by several laboratories.
